Sm TGR inh – S. mansoni TGR enzyme inhibition; AID 485364; purified TGR, DTNB reduction, TNB absorbance 405 nm; Q962Y6; Potency, µM (doses to about 114 µM), usual class: inhibitors; hit rate 3% among 360,000; note: nearly all actives have a fitted effect of over 60% in size
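TGR 20 nM + NADPH 100 uM (dispensed conc.), cpd preinc 15 min RT; start with NADPH (500 uM addition) then DTNB (15 mM addition). Kinetic TNB absorbance, 405 nm filter. Four-parameter Hill fit across titration.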
Giardia FBPA inh – inhibitors of Giardia lamblia fructose-1,6-bisphosphate aldolase. A8B2U2. purified Giardia FBPA. Potency, µM (series often up to 59.6 µM), hits mostly inhibitors. hit rate 0.71% among 290,000. AID 2451; note: nearly all actives have a fitted effect of over 55% in size
Target sequence (A8B2U2 whole entry, looked up): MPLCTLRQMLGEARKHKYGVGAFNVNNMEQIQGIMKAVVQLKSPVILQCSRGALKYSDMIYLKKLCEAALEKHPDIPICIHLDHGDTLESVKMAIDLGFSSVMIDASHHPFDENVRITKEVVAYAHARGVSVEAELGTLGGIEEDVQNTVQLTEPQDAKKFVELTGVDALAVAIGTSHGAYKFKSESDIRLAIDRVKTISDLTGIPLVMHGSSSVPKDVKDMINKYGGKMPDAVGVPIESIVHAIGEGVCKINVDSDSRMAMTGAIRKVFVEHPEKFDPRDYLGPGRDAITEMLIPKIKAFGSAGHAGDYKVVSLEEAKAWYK
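40 nM FBPA preincubated 10 min at RT with compound (up to 57.5 uM final), then substrate plus GAPDH/TPI/NAD/arsenate coupling and diaphorase/resazurin added. Fluorescence read after 20 min at RT, 525/598 nm.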
HCMV inh – human cytomegalovirus inhibition; activity change, negative = inhibition, % at 57.5 µM; hit rate 4.5% among 410,000; HFF cells, HCMV-luciferase reporter, 72 h; stronger effect = lower value; in the data active = activity change below about -60%; inconclusive = no clear call, values can overlap the other calls; inactive = above about -39%
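Inhibition of viral replication was scored as loss of reporter luminescence in HFFs infected with HCMV-luciferase (MOI 1 PFU/cell) for 72 h; compounds tested at 2 doses, normalized to buffer and Salinomycin controls.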
Pf growth 96h – P. falciparum growth inhibition at 96 hours; Potency, µM (doses to about 28.7 µM), actives largely listed as inhibitors; P. falciparum luciferase reporter growth, 96 h; hit rate 6.9% among 320,000
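Plates of compound plus infected erythrocytes (2% hematocrit, 0.05% parasitemia final) incubate 96 hours, 37 C, 5% CO2. Detection reagent added; reduced luminescence from the parasites' luciferase reporter flags inhibition.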
Pf growth 48h – inhibits P. falciparum growth in the first generation, 48 h; P. falciparum luciferase growth in erythrocytes, 48 h; Potency, µM (series often up to 28.7 µM), hits mostly inhibitors; hit rate 5.9% among 310,000
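Firefly luciferase activity from engineered P. falciparum reports growth; inhibitors lower the luminescent signal. Cultures contained 2% hematocrit erythrocytes at 0.1% final parasitemia.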
Large screens that a line does not name were inactive. An excerpt weighted towards active compounds, which were near 14% of everything screened. Unless noted, calls come from the whole dose curve; as a rule, active = well fitted curve in the direction sought with a large enough effect; inconclusive = small, poorly fitted or top-dose-only effect, or another doubt; inactive = no such curve, though single readings can be large; an effect the other way counts as inactive or inconclusive.

COc1cccc(C(Nc2ccccn2)c2c(NC(=O)c3ccco3)sc(C)c2C)c1 (centres undefined)	HCMV inh inconclusive, Pf growth 96h inconclusive, Pf growth 48h 8.28µM
O=C(Nc1ccc(F)cc1)Nc1cccnc1	none
CC1CCCCN1CCCNc1ccc(C(CC(N)=O)NC(=O)Cc2ccc(Cl)cc2)cc1[N+](=O)[O-] (centres undefined)	HCMV inh inconclusive
Cc1ccc(NC(=O)CNC(=O)OCc2ccccc2)cc1C	Sm TGR inh 0.11µM
NS(=O)(=O)c1ccc(NC(=S)N2CCN(C(=O)C3CCCO3)CC2)cc1 (centres undefined)	Pf growth 96h inconclusive (no result: Giardia FBPA inh, HCMV inh)
O=C(Nc1nc2cc(Cl)ccc2s1)C1CCCN(S(=O)(=O)c2cccc3cccnc23)C1 (centres undefined)	Pf growth 96h 11.7µM (no result: HCMV inh, Pf growth 48h)
CCS(=O)(=O)N1CCN(c2ccnc3cc(Cl)ccc23)CC1	Pf growth 96h 10µM, Pf growth 48h 12µM
COc1ccc(CCNC(=O)CCCn2c(=O)c3ccccc3n(Cc3c(C)cc(C)cc3C)c2=O)cc1OC	none (no result: Giardia FBPA inh, Pf growth 96h, Pf growth 48h)
COc1ccc(C2=NCC(C)n3c2c2ccccc2[n+]3[O-])cc1 (centres undefined)	none (no result: Sm TGR inh, Giardia FBPA inh, Pf growth 96h, Pf growth 48h)
COC(=O)c1[nH]c2c(c1C)C(=O)CC(c1ccc(OC)cc1)C2 (centres undefined)	none (no result: Pf growth 48h)
CC(C)CCNC(=O)c1cccc(Nc2nc3ccccc3n3nnnc23)c1	HCMV inh -81 (no result: Giardia FBPA inh, Pf growth 96h, Pf growth 48h)
O=C(Oc1ccccc1)N1CCC2(CC1)CCN(c1ccncc1)CC2	none (no result: Sm TGR inh, HCMV inh, Pf growth 96h, Pf growth 48h)
COCCNC(=O)CS(=O)Cc1nc(-c2ccccc2C)oc1C (centres undefined)	Sm TGR inh 40µM (no result: Pf growth 48h)
CCN(CC)c1ccc(/C=N/NC(=O)CCC(=O)NCc2ccccc2)c(O)c1	Giardia FBPA inh inconclusive, Pf growth 96h inconclusive, Pf growth 48h 13µM
CC(=O)Nc1ccc(N/C=C/C(=O)c2ccccc2)cc1	none
COC(=O)C1=NN(c2ccc(C)cc2)C2(S1)SC(C(C)=O)=C(C)N2c1ccccc1 (centres undefined)	HCMV inh inconclusive, Pf growth 48h 10.4µM (no result: Pf growth 96h)
CC(=O)Nc1ccc(/C(C)=N/Nc2nc(N3CCOCC3)nc(N3CCOCC3)n2)cc1	none
CCOc1ccc(CCNC(=O)COC(=O)c2ccc(C)s2)cc1OCC	Pf growth 96h 10µM (no result: Giardia FBPA inh)
Oc1ccccc1CNc1nc2ccccc2n1CCN1CCCCC1	Pf growth 48h 2.9µM
Fc1ccc(/C=N/NC(=S)Nc2ccc(Cl)cc2)cc1F	none
CCOC(=O)C1=C(C)NC(C)=C(C(=O)OC)C1c1cccc([N+](=O)[O-])c1 (centres undefined)	HCMV inh inconclusive, Pf growth 96h inconclusive, Pf growth 48h 5.9µM
CCc1c(C)nc2[nH]ncn2c1=O	none (no result: Sm TGR inh, Giardia FBPA inh, Pf growth 96h, Pf growth 48h)
O=S(=O)(c1cccc2nsnc12)N1CCCCC1	Pf growth 96h 8.28µM
CCN(CC)c1ccc(/C=N/Nc2ccc(C)cc2)c(O)c1	Sm TGR inh 4µM, Giardia FBPA inh inconclusive, Pf growth 96h inconclusive
C/C(=N\NC(=O)C1CCCN(S(=O)(=O)c2ccccc2)C1)c1ccccn1 (centres undefined)	HCMV inh -93, Pf growth 48h 2.3µM
CCN(C(=O)Cn1c(=O)n(-c2ccccc2)c(=O)c2ccc(C(=O)NCc3ccc4c(c3)OCO4)cc21)c1cccc(C)c1	none (no result: Giardia FBPA inh, Pf growth 96h, Pf growth 48h)
CCN(CC)Cc1c(C(=O)N/N=C/c2cccc(OCc3cccc(Cl)c3)c2)nnn1-c1nonc1N	none (no result: Giardia FBPA inh)
O=C(NCCc1ccccc1)C1CCCN(S(=O)(=O)c2cccc3nsnc23)C1 (centres undefined)	Pf growth 96h 1.17µM
Nc1n[nH]c2c1C1(CCCCC1)Cc1ccccc1-2	Pf growth 96h inconclusive
CCOC(=O)C1=C(c2ccc(OC)cc2)OC(N)=C(C#N)C1c1cccnc1 (centres undefined)	Sm TGR inh 11µM
CCCCCCCCCCOc1cc2c(=O)c(C(=O)OCC)c[nH]c2cc1OCC	Pf growth 48h 0.0015µM (no result: Sm TGR inh, Giardia FBPA inh, HCMV inh)
CCOc1ccc(CCNC(=O)COC(=O)c2cc(OC)c(OC)c(OC)c2)cc1OCC	Pf growth 48h inconclusive
O=C(CN(Cc1ccccc1)C(=O)CCl)c1cccc(Br)c1	Sm TGR inh 8.9µM, HCMV inh -99, Pf growth 96h inconclusive, Pf growth 48h inconclusive (no result: Giardia FBPA inh)
Cc1ccc(C(=O)Nc2ccc3oc(-c4cc(Br)ccc4Cl)nc3c2)cc1	none (no result: Giardia FBPA inh, Pf growth 96h, Pf growth 48h)
Cc1cc(NC(=O)c2cc(-c3ccc(F)cc3)on2)nn1Cc1ccc(Cl)cc1	none (no result: Giardia FBPA inh, Pf growth 96h, Pf growth 48h)
O=C(CS(=O)(=O)c1ccccc1)c1cc2ccccc2oc1=O	none (no result: HCMV inh)
Cn1cc(/C=N/n2cnc3scc(-c4ccccc4)c3c2=O)c2ccccc21	Pf growth 96h 3.3µM
O=C(NCc1ccc(Cl)cc1)c1cc2ccccc2oc1=O	Pf growth 96h 5.2µM

Compound activity (PubChem)
